{"source": "PubChem BioAssay (EPA / NIEHS)", "key": {"[1]": {"test": "CCTE_Shafer_MEA_dev_firing_rate_mean: CCTE's Neural Network Formation Assay for Mean Firing Rate, Shafer Lab (AID 2284031)", "outline": "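Read-out: spike count/recording length, averaged over active electrodes, then AUC across days 5, 7, 9, 12. Rat cortical cultures on MEA; continuous 12-day exposure, media and treatment renewed DIV 5, 9; DMSO baseline.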"}, "[2]": {"test": "CCTE_Shafer_MEA_dev_per_burst_spike_percent: CCTE's Neural Network Formation Assay for Percent of Spikes in a Burst, Shafer Lab (AID 2284032)", "outline": "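Value is trapezoidal AUC over recordings on days 5, 7, 9 and 12 of the well-mean fraction of spikes falling in single-electrode bursts; rat cortical cultures exposed continuously from plating, treatment renewed DIV 5 and 9, fitted downward against DMSO.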"}, "[3]": {"test": "CCTE_Shafer_MEA_dev_burst_rate: CCTE's Neural Network Formation Assay for Burst Rate, Shafer Lab (AID 2284042)", "outline": "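Developmental network assay measuring how 12-day exposure of rat cortical neuron cultures alters bursting on extracellular MEA recordings. Values are AUC of well-mean burst rate across four recording days, relative to DMSO vehicle.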"}, "[4]": {"test": "CCTE_Shafer_MEA_dev_per_burst_interspike_interval: CCTE's Neural Network Formation Assay for Burst Interspike Interval, Shafer Lab (AID 2284044)", "outline": "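Readout is the average time between spikes inside single-electrode bursts, taken as a well mean across bursting electrodes. Cortical neurons from rat developed networks on MEA plates under continuous 12-day exposure; recordings on days 5, 7, 9 and 12 were integrated by trapezoidal AUC.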"}, "[5]": {"test": "CCTE_Shafer_MEA_dev_burst_duration_mean: CCTE's Neural Network Formation Assay for Mean Burst Duration, Shafer Lab (AID 2284045)", "outline": "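Network-formation assay in primary rat cortical neurons; treatment spans twelve days of development. Mean burst duration per well is integrated by trapezoidal AUC and fitted in the loss-of-signal direction against DMSO baseline.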"}, "[6]": {"test": "CCTE_Shafer_MEA_dev_interburst_interval_mean: CCTE's Neural Network Formation Assay for Mean Interburst Interval, Shafer Lab (AID 2284046)", "outline": "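Network formation assay in primary rat cortical cultures, exposed from DIV 0 to 12. Mean interburst interval per well, integrated as AUC over four recordings.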"}, "[7]": {"test": "CCTE_Shafer_MEA_dev_inter_network_spike_interval_mean: CCTE's Neural Network Formation Assay for Mean Inter-network Spike Interval, Shafer Lab (AID 2284047)", "outline": "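Compound was given at plating to primary rat cortical neurons and renewed with full medium changes on DIV 5 and 9. Extracellular activity was recorded on days 5, 7, 9, 12; AUC values were fitted for loss relative to DMSO control.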"}, "[8]": {"test": "CCTE_Shafer_MEA_dev_network_spike_number: CCTE's Neural Network Formation Assay for Number of Network Spikes, Shafer Lab (AID 2284048)", "outline": "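Extracellular recordings from 16-electrode wells track network formation in rat cortical cultures under continuous treatment from plating. The endpoint is network spike number, expressed as AUC across DIV 5–12 relative to DMSO vehicle.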"}, "[9]": {"test": "CCTE_Shafer_MEA_dev_network_spike_peak: CCTE's Neural Network Formation Assay for Mean Number of Electrodes in Network Spike, Shafer Lab (AID 2284049)", "outline": "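Continuous 12-day exposure of rat cortical cultures, starting at plating, on MEA plates. Endpoint: electrodes participating in network-spike peaks, AUC across DIV 5–12, DMSO as negative control.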"}, "[10]": {"test": "CCTE_Shafer_MEA_dev_spike_duration_mean: CCTE's Neural Network Formation Assay for Mean Spike Duration, Shafer Lab (AID 2284051)", "outline": "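With DMSO as baseline, loss of mean network spike duration was scored from extracellular recordings of rat cortical neurons on MEA plates. Exposure spanned plating to DIV 12; the four recording days were collapsed into one AUC value.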"}, "[11]": {"test": "CCTE_Shafer_MEA_dev_network_spike_duration_std: CCTE's Neural Network Formation Assay for Standard Deviation of Network Spike Duration, Shafer Lab (AID 2284052);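 further: hits are decreases in network spike duration SD versus DMSO vehicle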", "outline": "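Developing networks of rat cortical neurons were exposed over twelve days in vitro on 48-well MEA plates. Trapezoidal AUC of recordings (DIV 5–12) was analysed for signal loss relative to DMSO vehicle.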"}, "[12]": {"test": "CCTE_Shafer_MEA_dev_per_network_spike_spike_number_mean: CCTE's Neural Network Formation Assay for Mean Number of Spikes in a Network Spike, Shafer Lab (AID 2284053)", "outline": "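First, rat cortical cells (1.5 x 10^5/well) were seeded onto MEA wells; second, dosing began at plating and was refreshed on DIV 5 and 9; finally, network-spike spike counts across DIV 5–12 were summarized as AUC.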"}, "[13]": {"test": "CCTE_Shafer_MEA_dev_per_network_spike_spike_percent: CCTE's Neural Network Formation Assay for Percent of Spikes in a Network Spike, Shafer Lab (AID 2284054)", "outline": "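Developing networks of rat cortical neurons are dosed at day 0 and recorded extracellularly four times up to day 12. The endpoint is the area under the curve of percent spikes in network spikes, fitted in the negative direction relative to DMSO.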"}, "[14]": {"test": "CCTE_Shafer_MEA_dev_LDH: CCTE's Lactate Dehydrogenase Assay for Cytotoxicity in the Neural Network Formation Assay, Shafer Lab (AID 2284068; active means hit-call score of the fitted dose curve at least 0.9, where 1 is the maximum)", "outline": "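Developing rat cortical networks on MEA plates are exposed to compound for 12 days from plating. LDH activity is measured spectrophotometrically, with DMSO as baseline.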"}, "[15]": {"test": "CCTE_Shafer_MEA_dev_correlation_coefficient_mean: CCTE's Neural Network Formation Assay for Mean Correlation Coefficient, Shafer Lab (AID 2284093)", "outline": "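Extracellular firing from rat cortical networks on 48-well MEAs, DMSO-referenced, negative fitting direction. Compound present from plating to DIV12; mean pairwise correlation per well integrated over DIV5–12 recordings by trapezoidal AUC.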"}, "[16]": {"test": "IUF_NPC1b_proliferation_BrdU_72hr: Leibniz Research Institute for Environmental Medicine (IUF) 72-hour Neural Progenitor Cell Bromodeoxyuridine (BrdU) Proliferation Assay (NPC1b) (AID 2284207)", "outline": "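Neural progenitor spheres of human fetal origin are treated for three days; BrdU added for the last 16 h is quantified by luminescence ELISA, with DMSO as baseline and EGF/FGF omission as positive control.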"}, "[17]": {"test": "IUF_NPC1_viability_72hr: Viability Assessment at 72 hours in the Leibniz Research Institute for Environmental Medicine (IUF) Neural Progenitor Cell Proliferation Assay (NPC1) (AID 2284209)", "outline": "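Alamar blue fluorescence (RFU) after 72 h exposure, normalized to DMSO baseline. hNPC spheres from GW 16-19 fetal cortex, single sphere per well in growth-factor medium; no compound renewal.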"}, "[18]": {"test": "CCTE_Mundy_HCI_Cortical_Synap_Neur_Matur_NeuriteSpotCountPerNeuriteLength: CCTE's Synaptogenesis and Neurite Maturation Assay in rat cortical cells for Neurite Spot Count per Neurite Length, Mundy Lab (AID 2284210)", "outline": "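Neurite-associated synapse density (synaptophysin puncta per unit neurite length) is measured by fluorescence high-content imaging in rat cortical cultures treated from DIV 7 and fixed at DIV 12, with DMSO as negative control.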"}, "[19]": {"test": "CCTE_Mundy_HCI_Cortical_Synap_Neur_Matur_BPCount: CCTE's Synaptogenesis and Neurite Maturation Assay in rat cortical cells for Branch Point Count, Mundy Lab (AID 2284211)", "outline": "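In this multiplexed morphology assay, cortical cells from rat receive chemicals at DIV 7 and are fixed at DIV 12, then immunostained and imaged; branch points are counted, with DMSO as baseline.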"}, "[20]": {"test": "CCTE_Mundy_HCI_Cortical_NOG_NeuriteCount: CCTE's Neurite Outgrowth Assay in rat cortical cells for Neurite Count, Mundy Lab (AID 2284212);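 further: cells fixed about two days after chemical exposure began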", "outline": "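Rat cortical primary cells; compound added 2 h post-plating, 1/10 dilution of working solution. Anti-betaIII-tubulin/AF488 ICC; ArrayScan neurite count vs DMSO.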"}}, "note": "Records with an inconclusive call do not appear. Calls of active or inactive are those of the source. How the source made its calls, unless noted: active means hit-call score of the fitted dose curve at least 0.9, where 1 is the maximum; inactive means score below 0.9."}
{"smiles": "F", "values": [{"measurement": "outcome", "setting": "[1]", "result": "inactive"}, {"measurement": "outcome", "setting": "[2]", "result": "inactive"}, {"measurement": "outcome", "setting": "[3]", "result": "inactive"}, {"measurement": "outcome", "setting": "[4]", "result": "inactive"}, {"measurement": "outcome", "setting": "[5]", "result": "inactive"}, {"measurement": "outcome", "setting": "[6]", "result": "inactive"}, {"measurement": "outcome", "setting": "[7]", "result": "inactive"}, {"measurement": "outcome", "setting": "[8]", "result": "inactive"}, {"measurement": "outcome", "setting": "[9]", "result": "inactive"}, {"measurement": "outcome", "setting": "[10]", "result": "inactive"}, {"measurement": "outcome", "setting": "[11]", "result": "inactive"}, {"measurement": "outcome", "setting": "[12]", "result": "inactive"}, {"measurement": "outcome", "setting": "[13]", "result": "inactive"}, {"measurement": "outcome", "setting": "[14]", "result": "inactive"}, {"measurement": "outcome", "setting": "[15]", "result": "inactive"}, {"measurement": "AC50", "setting": "[16]", "result": "1.04 mM (active)"}, {"measurement": "AC50", "setting": "[17]", "result": "2.64 mM (active)"}, {"measurement": "outcome", "setting": "[18]", "result": "inactive"}, {"measurement": "outcome", "setting": "[19]", "result": "inactive"}, {"measurement": "outcome", "setting": "[20]", "result": "inactive"}]}
